# Laboratory results: PubChem BioAssay (NCATS)
# Records with an inconclusive call do not appear. Unmarked numbers belong to inactive results. Activity calls are given as the source filed them. Calls follow the shape of the dose curve; as a rule, active = well fitted cell-killing curve with a large enough effect; inconclusive = small, poorly fitted or top-dose-only effect, or effect the other way; inactive = no such curve, though single readings can be large or run the other way.
# Experiment: Viability qHTS for spleen associated tyrosine kinase inhibitor (SYKi) naive MV4-11 cells (AID 1963823); also: nearly all actives have a fitted effect of over 40% in size
# Conditions: MV4-11 AML viability, CellTiter-Glo luminescence, 72 h; series mostly up to 45 µM; viability (% of control): at the top concentration
# How it was run: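 qHTS, SYK inhibitor-naive MV4-11; 500 cells/well; 72 hr compound exposure, 37 C; CellTiter-Glo added, 10 min RT; luminescence read.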
# Potency is read from the fitted curve at half-maximal effect.
Structure (SMILES),Potency,viability (% of control)
CCc1[nH]c2ccc(OC)cc2c1CCN(C)C,10300 nM (active),–
C[C@]12CC[C@H]3[C@@H](CCC4=C/C(=N/OCC(=O)O)CC[C@@]43C)[C@@H]1CC[C@@H]2O,–,86.4%
Cc1c(N2C(=O)[C@@H]3[C@H](O)CCN3C2=O)ccc(C#N)c1Cl,–,79.1%
COc1cc(O)c2c(c1)CCC[C@@H](O)[C@H](O)C(=O)/C=C\C[C@H](C)OC2=O,1800 nM (active),–
COC1C(O)C(C)OC(OC2C(CO)O[C@@H](O[C@@H]3CC4CCC5C(CC[C@]6(C)[C@@H](C7=CC(=O)OC7)CC[C@]56O)[C@@]4(C)[C@H](O)C3)C(O)C2O)C1O (some centres not stated),385 nM (active),–
O=C1C[C@@H]2OCC=C3CN4CC[C@]56c7ccccc7N1[C@H]5[C@H]2[C@H]3C[C@H]46,–,61%
C1=C2CCCN[C@H]2[C@@H]2C[C@H]1[C@H]1CCCCN1C2,–,72.6%
CC(=O)O[C@H]1C[C@@H](C)O[C@H]2O[C@@H]3CC4CC[C@@H]5C(CC[C@]6(C)[C@@H](C7=CC(=O)OC7)CC[C@]56O)[C@@]4(C=O)C[C@H]3O[C@]21O (some centres not stated),43.2 nM (active),–
C/C=C(\C)C(=O)OC1C(C)OC(OC2C(C)OC(OC3CCC4(C)C(=CCC5C4CCC4(C)C(C(C)OC6OC(COC7OC(CO)C(O)C(O)C7O)C(O)C(O)C6O)CCC54O)C3)CC2OC)C(O)C1OC (configuration not stated),–,78.5% [at 9.25 µM]
N#Cc1ccccc1-c1cc(-c2ccccn2)cn(-c2ccccc2)c1=O,–,24.3%
CC1C/C=C/C(O)C(O)CC/C=C/c2cc(O)cc(O)c2C(=O)O1 (configuration not stated),5700 nM (active),–
CCCCCCC(C)(C)c1cc(O)c2c(c1)OC(C)(C)C1CC=C(CO)C[C@H]21 (some centres not stated),1180 nM (active),–
COC(=O)N1CCN(C(=O)Cc2ccc(Cl)c(Cl)c2)[C@@H](CN2CCCC2)C1,–,68.9%

# Experiment: Viability qHTS for spleen associated tyrosine kinase inhibitor (SYKi) drug resistant MV4-11 cells (AID 1963824); also: nearly all actives have a fitted effect of over 35% in size
# Conditions: SYKi-resistant MV4-11 viability, CellTiter-Glo, 72 h; series mostly up to 45 µM; viability, % of control: at the top concentration
# How it was run: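 CellTiter-Glo luminescence, read 10 min after reagent addition, reports viability after a 72 hr compound exposure. Cells are an MV4-11 line made resistant to SYK inhibition, seeded at 500 per well onto compound-containing plates.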
Structure (SMILES),"viability, % of control",Potency
CCC(C)(C#N)O[C@@H]1O[C@H](CO)[C@@H](O)[C@H](O)[C@H]1O (some centres not stated),100%,–
CCC(C)/C=C(C)/C=C/C1=CC2=C(Cl)C(=O)C(C)(OC(C)=O)C(=O)C2=CO1 (configuration not stated),–,8050 nM (active)
C=C1[C@@]23C(=O)O[C@H](C)[C@]24O[C@@]2(C(=C)[C@]5(C=CC(=O)OC5(C)C)CC[C@]32C)[C@H](O)[C@@]1(C)OC4=O,76% [at 17.3 µM],–
CO[C@H]1C[C@H](O[C@H]2CC[C@]3(C=O)[C@H]4CC[C@]5(C)[C@@H](C6=CC(=O)OC6)CC[C@]5(O)[C@@H]4CC[C@]3(O)C2)O[C@H](C)[C@H]1O,–,39.9 nM (active)
COC[C@@H]1OC(=O)c2coc3c2[C@]1(C)C1=C(C3=O)[C@H]2CC[C@H](O)[C@@]2(C)C[C@@H]1OC(C)=O,–,6510 nM (active)
CO[C@H]1C[C@H](O[C@H]2CC[C@]3(CO)[C@H]4CC[C@]5(C)[C@@H](C6=CC(=O)OC6)CC[C@]5(O)[C@@H]4CC[C@]3(O)C2)O[C@H](C)[C@H]1O,–,63.2 nM (active)
COC1CC(O[C@H]2CC[C@]3(C)C4CC[C@]5(C)[C@@H](C6=CC(=O)OC6)[C@@H](OC(C)=O)C[C@]5(O)C4CC[C@@H]3C2)OC(C)C1O (some centres not stated),–,178 nM (active)
CC(C)C(=O)O[C@H]1[C@@H]2[C@H](C)C(=O)O[C@@H]2C[C@@H](C)[C@@H]2C=CC(=O)[C@]21C,–,2270 nM (active)
CC[C@@H](C)[C@H]1C(=O)O[C@H](C(C)C)C(=O)N(C)[C@@H]([C@@H](C)CC)C(=O)O[C@H](C(C)C)C(=O)N(C)[C@@H]([C@H](C)CC)C(=O)O[C@H](C(C)C)C(=O)N1C,–,1720 nM (active)
CCC1NC(=O)C2C(Cl)C(Cl)CN2C(=O)C(C(C)O)NC(=O)CC(c2ccccc2)NC(=O)C(CO)NC1=O (configuration not stated),96.4% [at 17.3 µM],–
CC1=CC(=O)[C@@H](O)[C@@]2(C)C1C[C@H]1OC(=O)[C@H](O)[C@@]3(O)[C@@H](C)[C@@H](O)[C@H](O)C2[C@@]13C (some centres not stated),–,1800 nM (active)
COC[C@]12CN(C)C3C4[C@H](OC)[C@H]1C3(C(OC)C[C@H]2O)[C@H]1C[C@@]2(O)[C@H](OC(=O)c3ccccc3)[C@@H]1[C@]4(O)[C@@H](O)[C@@H]2OC (some centres not stated),77.7%,–
CC1=C[C@H]2O[C@@H]3[C@H](O)[C@@H](O)[C@](C)([C@@]2(CO)C[C@@H]1O)[C@]31CO1,–,731 nM (active)
COC1C=CC23c4cc5c(cc4COC2(O)CN(C)C3C1)OCO5 (configuration not stated),83.1%,–
C/C=C(\C)C(O)C(C)/C=C(C)/C=C/C/C(C)=C/Cc1nc(OC)c(OC)c(O[C@@H]2O[C@@H](C)[C@H](O)[C@@H](O)[C@H]2O)c1C (some centres not stated),–,252 nM (active)
C[C@H]1CCC[C@H](O)CCC/C=C/c2cc(O)cc(O)c2C(=O)O1,–,9200 nM (active)
CC1=CC2/C=C(\C)CCC(O)C(O)/C=C/C(=O)OC23C(=O)NC(CC(C)C)C3C1C (configuration not stated),–,7960 nM (active)
COC1C(O)C(OC2CCC3(C=O)C(CCC4C3CCC3(C)C(C5=CC(=O)OC5)CCC43O)C2)OC(C)C1OC1OC(CO)C(O)C(O)C1O (configuration not stated),–,172 nM (active)
C/C=C(\C)C(=O)OC1CC2C(CC=C3CC(OC4CC(OC)C(OC5CC(OC)C(OC6OC(C)C(OC7OC(CO)C(O)C(O)C7O)C(OC)C6O)C(C)O5)C(C)O4)CCC32C)C2(O)CCC(C(C)=O)C12C (configuration not stated),85.3% [at 9.25 µM],–
C/C=C(\C)C(=O)OC1CC2C(C)(C)OC(=O)CC(OC(C)=O)C2(C)C2CC(OC(=O)C(C)C)C3(C)C(c4ccoc4)CC4OC43C12C (configuration not stated),71.4% [at 17.3 µM],–

Structure (SMILES),"viability, % of control",Potency
C[C@@H]1C[C@@H](O)[C@]2(O)O[C@@H]3C[C@@]4(C=O)C(CC[C@@H]5C4CC[C@]4(C)[C@@](O)(C6=CC(=O)OC6)CC[C@]54O)C[C@H]3OC2O1 (some centres not stated),–,709 nM (active)
CC(C)(C)c1cc(C(C)(C)C)c2c(c1)C(O)(C(F)(F)F)C(=O)O2 (configuration not stated),77.1%,–
O=C(N[C@@H](COc1ccc2[nH]c(=O)[nH]c2c1)c1ccccc1)c1cccn(Cc2ccc(F)c(F)c2)c1=O,–,11600 nM (active)
C=C1C[C@]2(O)[C@@]3(C)CCC(=O)C(C)(C)C3=C(O)C(=O)[C@@]2(C)[C@@H]2C(=O)O[C@@](C)(C(=O)OC)C(=O)[C@@]12C,67.5% [at 17.3 µM],–
CCC1C2CC3C4N(C)c5ccccc5C45CC(C2C5O)N3C1O (configuration not stated),4.78%,–
CO[C@H]1[C@H](O)[C@H](O[C@H]2CC[C@]3(C)C4CC[C@]5(C)[C@H](C6=CC(=O)OC6)CC[C@]5(O)C4CC[C@@H]3C2)O[C@@H](C)[C@@H]1O (some centres not stated),–,11.2 nM (active)
CCc1[nH]c2ccc(OC)cc2c1CCN(C)C,69.4%,–
C[C@]12CC[C@H]3[C@@H](CCC4=C/C(=N/OCC(=O)O)CC[C@@]43C)[C@@H]1CC[C@@H]2O,110%,–
Cc1c(N2C(=O)[C@@H]3[C@H](O)CCN3C2=O)ccc(C#N)c1Cl,86.5%,–
COc1cc(O)c2c(c1)CCC[C@@H](O)[C@H](O)C(=O)/C=C\C[C@H](C)OC2=O,–,2860 nM (active)
COC1C(O)C(C)OC(OC2C(CO)O[C@@H](O[C@@H]3CC4CCC5C(CC[C@]6(C)[C@@H](C7=CC(=O)OC7)CC[C@]56O)[C@@]4(C)[C@H](O)C3)C(O)C2O)C1O (some centres not stated),–,217 nM (active)
O=C1C[C@@H]2OCC=C3CN4CC[C@]56c7ccccc7N1[C@H]5[C@H]2[C@H]3C[C@H]46,80.6%,–
C1=C2CCCN[C@H]2[C@@H]2C[C@H]1[C@H]1CCCCN1C2,73.7%,–
CC(=O)O[C@H]1C[C@@H](C)O[C@H]2O[C@@H]3CC4CC[C@@H]5C(CC[C@]6(C)[C@@H](C7=CC(=O)OC7)CC[C@]56O)[C@@]4(C=O)C[C@H]3O[C@]21O (some centres not stated),–,48.5 nM (active)
C/C=C(\C)C(=O)OC1C(C)OC(OC2C(C)OC(OC3CCC4(C)C(=CCC5C4CCC4(C)C(C(C)OC6OC(COC7OC(CO)C(O)C(O)C7O)C(O)C(O)C6O)CCC54O)C3)CC2OC)C(O)C1OC (configuration not stated),105% [at 9.25 µM],–
N#Cc1ccccc1-c1cc(-c2ccccn2)cn(-c2ccccc2)c1=O,25.7%,–
CC1C/C=C/C(O)C(O)CC/C=C/c2cc(O)cc(O)c2C(=O)O1 (configuration not stated),–,8050 nM (active)
CCCCCCC(C)(C)c1cc(O)c2c(c1)OC(C)(C)C1CC=C(CO)C[C@H]21 (some centres not stated),–,1660 nM (active)
COC(=O)N1CCN(C(=O)Cc2ccc(Cl)c(Cl)c2)[C@@H](CN2CCCC2)C1,69.3%,–
